Assay outcomes from PubChem BioAssay.
Sampled rows, rich in hits. Any-hit rate of the full collection: about 21%.
MRP-1 activ – H69AR viability gain despite doxorubicin, primary screen, MRP-1 activator project, H69AR cells, CellTiter-Glo; viability rescue; viability increase, % at 10 µM; 140,000 tested, 0.61% active; AID 799, 2007;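 active means viability gain under doxorubicin at or above a set limit, the compound median plus 3 SD, cut at about 4.7% in these data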;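 further: MRP-1 overexpressing cells given doxorubicin 25 µM after compound pretreatment; 18-22 h compound pretreatment then 72 h with doxorubicin before readout; 0% = doxorubicin-only wells and 100% = vehicle-treated cells without doxorubicin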
CYP2C9 inhib – blockers of cytochrome P450 2C9 activity – biochemical, luminescence, ADME assay, primary screen; 96,000 tested, 20% active; inhibition, % at 5 µM; CYP2C9 Supersomes, luciferin-H conversion; P11712; AID 777, 2007;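 active means blocking of liver enzyme CYP2C9 beyond about 50% at 5 µM, limit read from the data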
Target sequence (P11712 whole entry, looked up): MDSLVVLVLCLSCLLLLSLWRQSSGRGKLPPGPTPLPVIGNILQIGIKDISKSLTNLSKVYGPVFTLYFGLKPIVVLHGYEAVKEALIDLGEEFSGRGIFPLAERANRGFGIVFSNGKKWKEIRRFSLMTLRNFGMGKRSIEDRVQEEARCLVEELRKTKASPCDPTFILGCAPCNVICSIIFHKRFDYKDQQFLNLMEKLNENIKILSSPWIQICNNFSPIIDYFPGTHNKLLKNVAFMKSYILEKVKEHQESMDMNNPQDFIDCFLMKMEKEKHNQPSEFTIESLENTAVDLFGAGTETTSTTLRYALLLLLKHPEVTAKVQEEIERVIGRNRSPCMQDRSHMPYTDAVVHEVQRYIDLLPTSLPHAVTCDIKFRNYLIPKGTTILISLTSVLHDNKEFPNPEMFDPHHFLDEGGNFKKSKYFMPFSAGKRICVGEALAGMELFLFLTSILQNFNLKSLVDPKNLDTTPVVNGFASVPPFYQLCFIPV
MRP reversal – reversal of MRP1-mediated doxorubicin resistance, primary screen, H69AR cells, doxorubicin co-treatment. H69AR cells + 2 uM doxorubicin, CellTiter-Glo, 72 h. differential viability (reversal), % at 10 µM. 85,000 tested, 0.04% active. AID 602, 2007;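 active means viability drop by adding the cancer drug above about 55%, with treated viability meeting a 40% cutoff, limit read from the data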;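 further: viability without doxorubicin minus viability with 2 µM doxorubicin for each compound; larger differential means the compound sensitizes cells more to doxorubicin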
CYP2C9 activ – human CYP2C9 activators, primary screen, biochemical, luminescence; Cytochrome P450 2C9 (Homo sapiens), P11712; recombinant CYP2C9, luciferin-H conversion; stronger effect = higher value; factor 1 = untreated enzyme, 0 = blocked; activation factor at 5 µM; 96,000 tested, 1.4% active;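 active means activation factor of 2 or more for CYP2C9 at a 5 µM dose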;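 further: 0 = sulfaphenazole-blocked wells and 1 = vehicle-only wells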
CYP2C19 act – human CYP2C19 activators, primary screen, biochemical, luminescence; Cytochrome P450 2C19 (Homo sapiens), P33261; recombinant CYP2C19, luciferin-H EGE luminescence; stronger effect = higher value; 0 = fully inhibited enzyme, 1 = untreated enzyme; activation factor at 5 µM; 96,000 tested, under 10 active; AID 1025, 2008;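 active means activation factor of at least 2 at 5 µM in the primary screen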;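 further: 0 = wells with 2.5 mM tranylcypromine and 1 = vehicle-only wells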
CYP2C19 inhib – blockers of cytochrome P450 2C19 activity – biochemical, luminescence, ADME assay, primary screen; 96,000 tested, 21% active; CYP2C19 Supersomes, luciferin-H EGE luminescence, 30 min; P33261; inhibition, % at 5 µM;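 active means CYP2C19 inhibition above a set limit at 5 µM in the primary screen, cut at about 50% in these data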;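 further: plate controls were negative control wells for no effect and 2.5 mM tranylcypromine positive control for full effect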
The depositor's hits bear a star; / = no result shown.

SMILES | MRP-1 activ | CYP2C9 inhib | MRP reversal | CYP2C9 activ | CYP2C19 act | CYP2C19 inhib
CCN(CC)CCOC(=O)/C=C/c1ccccc1OC | 1 | / | / | / | / | /
CC(C)c1nc(N2CCN(C(=O)c3ccccc3)CC2)c(C#N)c2c1COC(C)(C)C2 | -4 | 81* | 20 | 0.2 | 0.3 | 72*
O=C(C1=C[C@@H]2[C@H]3C(=O)N(c4ccccc4)C(=O)[C@H]3[C@@H](C(=O)c3ccc(Cl)cc3)N2C=C1)c1ccccc1 | 1 | / | / | / | / | /
Cc1cc(C)n(-c2c(F)c(F)c(CN3CCOCC3)c(F)c2F)n1 | -1 | 18 | 4 | 0.8 | 1 | 3
CC1=C(C#N)C(c2cn(-c3ccccc3)nc2-c2cccs2)C(C#N)=C(C)N1 | -1 | 75* | 16 | 0.2 | 0.3 | 74*
O=C(Nc1nnc(Cc2ccc(Cl)cc2)s1)c1ccco1 | -1 | 63* | 5 | 0.4 | 0.8 | 18
O=[n+]1cc(-c2ccc(Cl)cc2)n([O-])c2c1CCCCC2 | -2 | / | / | / | / | /
COCCn1c(SCC(=O)Nc2nc(C)c(Cl)cc2Cl)nc2ccccc21 | -1 | 22 | 15 | 0.8 | 0 | 96*
Cc1cc(C(=O)CSc2nnc(-c3ccc(OC(F)F)cc3)o2)c(C)n1Cc1cccs1 | -2 | 24 | 16 | 0.8 | 0.7 | 31
O=C(COC(=O)c1cccc2ccccc12)Nc1cccnc1Cl | 0 | / | / | / | / | /
C=CCOc1c(Br)cc(CNn2nnnc2N)cc1OC | 0 | 32 | 0 | 0.7 | 0.3 | 70*
COc1ccc(/C=N/NC(=O)c2cc(-c3ccccc3OC)nc3ccccc23)cc1COC(C)=O | -2 | 72* | / | 0.3 | 0.6 | 44
CC1CN(Cc2nc3c(c(=O)n(C)c(=O)n3C)n2CCc2ccccc2)CC(C)O1 (stereo unspecified) | / | / | 7 | / | / | /
Cc1cc(C)c2cc(CN(CC3CCCO3)S(=O)(=O)c3ccc4c(c3)OCCO4)c(=O)[nH]c2c1 (stereo unspecified) | -3 | 73* | -11 | 0.3 | 0.6 | 36
c1cnc2c(OCc3nc4ccccc4[nH]3)cccc2c1 | -1 | 12 | -18 | 0.9 | 0.1 | 95*
COc1ccc(OCCN2CCN(C3CC(=O)N(CCC(C)C)C3=O)CC2)cc1 (stereo unspecified) | -2 | 3 | 9 | 1 | 0.7 | 25
O=C(NCc1nnc2n1CCCCC2)c1ccc(Cl)cc1Cl | -2 | -38 | -3 | 1.4 | 1 | -2
CC(C)CC(=O)NC1(C(F)(F)F)C(=O)N(CC(C)C)C2=C1C(=O)CC(C)(C)C2 (stereo unspecified) | -3 | / | / | / | / | /
O=C(c1ccc(S(=O)(=O)N2CCCCC2)cc1)c1nnc(-c2ccc(Cl)cc2)o1 | 1 | 6 | 0 | 0.9 | 1 | 2
Cc1ccccc1NC(=O)CSc1nnc(-c2ccoc2C)n1CCc1ccccc1 | 0 | 26 | 8 | 0.7 | 0.6 | 40
C=CCOc1c(CNc2ccc(C(=O)O)cc2)cccc1OC | 0 | / | / | / | / | /
Cc1ccc(S(=O)(=O)Nc2ccc(Br)cc2/C=N/n2cnnc2)cc1 | 0 | 62* | -11 | 0.4 | 0.5 | 54*
COCCN(C(=O)Cc1cccs1)C(C(=O)NCc1ccc(OC)cc1)c1ccccc1 (stereo unspecified) | -1 | 17 | / | 0.8 | 0.9 | 14
Cc1ccc(C(=O)Nc2ccncc2)o1 | -1 | 38 | -2 | 0.6 | 0.3 | 73*
CC(C)CN(CC(C)C)C(=O)CC(=O)NC(=O)c1ccc(Cl)cc1 | -2 | 25 | 0 | 0.8 | 0.7 | 34
SMILES | MRP-1 activ | CYP2C9 inhib | MRP reversal | CYP2C9 activ | CYP2C19 act | CYP2C19 inhib
COc1ccc(C2C(C#N)=C(N)OC(C(C)(C)C)=C2C#N)cc1OC (stereo unspecified) | -1 | 90* | 10 | 0.1 | 0.4 | 61*
CC(=O)c1cccc(NS(=O)(=O)c2ccc(N/C=C\C(=O)c3ccc(C)cc3)cc2)c1 | 0 | 65* | / | 0.4 | 0.8 | 15
CCOc1ccc(N(C(C)C(=O)N/N=C(\C)c2cccc(NC(=O)c3ccccc3)c2)S(C)(=O)=O)cc1 (stereo unspecified) | 0 | 69* | / | 0.3 | 0.2 | 76*
O=C(Cc1ccccc1)Nc1ccccc1C(=O)O | 0 | 35 | -2 | 0.7 | 1 | -1
O=C(c1ccc(COc2ccc(F)cc2)o1)n1cccn1 | 1 | 8 | 0 | 0.9 | 0.8 | 18
O=C(COc1ccccc1)NCCSCc1ccco1 | -2 | 63* | -6 | 0.4 | 0.1 | 85*
Cn1c(=O)n(Cc2ccccc2)c(=O)c2c1nc(NCC1CCCO1)n2Cc1ccccc1 (stereo unspecified) | -2 | 66* | 23 | 0.3 | 1 | 3
COc1ccc(NC(=O)c2ccc(CN(c3cc(Cl)ccc3C)S(=O)(=O)c3ccccc3)cc2)cc1OC | -1 | 66* | / | 0.3 | 0.8 | 24
Cn1c(SCc2nc3ccccc3[nH]2)nnc1-c1ccccn1 | 0 | 8 | 11 | 0.9 | 0.3 | 69*
CCc1cccc(NC(=O)CSCc2cc(=O)[nH][nH]2)c1 | 0 | 5 | -19 | 0.9 | 0.3 | 75*
Cc1cc2oc(=O)cc(CN3CCC(C)CC3)c2cc1Cl | 1 | 10 | 18 | 0.9 | 0.1 | 85*
COc1ccc(NC(=O)CSc2nnc(-c3ccncc3)n2CC2CCCO2)c(OC)c1 (stereo unspecified) | -3 | 28 | 17 | 0.7 | 0.4 | 60*
CC(NC(=O)C12CC3CC(CC(C3)C1)C2)C(=O)N/N=C/C1=C(N2CCOCC2)C(=C\c2ccccc2)/CC1 (stereo unspecified) | -1 | / | / | / | / | /
COc1ccc(Cl)cc1Nc1nc(-c2sc(NC(=O)c3ccco3)nc2C)cs1 | -2 | 62* | / | 0.4 | 0.6 | 43
Cc1ccc(N2C(=O)C(NC(=O)c3ccccc3)(C(F)(F)F)C3=C2CC(C)(C)CC3=O)cc1 (stereo unspecified) | -1 | / | / | / | / | /
Cc1ccc(C)c(OC(=O)c2ccncc2)c1 | -1 | / | -23 | / | / | /
O=c1oc2ccccc2n1CCc1ccccc1 | -1 | 2 | -1 | 1 | 0.1 | 86*
O=C(Nc1ccccc1C(=O)O)c1ccc(NC(=O)c2ccc(Br)o2)cc1 | -2 | 78* | -4 | 0.2 | 0.8 | 23
CCOc1ccc(N2C(=O)CC(SC(=NC)Nc3ccc(F)cc3)C2=O)cc1 (stereo unspecified) | -2 | / | 4 | / | / | /
COc1cc(OC)c(NC(=O)c2ccco2)cc1Cl | -1 | 0 | 12 | 1 | 1 | 4
CCOC(=O)c1nnc(-c2ccccc2)nc1NCc1ccccc1 | -1 | 37 | / | 0.6 | 0.9 | 12
Cc1[nH]c(C(=O)N2CCCCC2)c(C)c1C(=O)NC1CCCCC1 | / | / | 10 | / | / | /
